In PubChem BioAssay:
Results with a measured potency or affinity are listed apart. The source made the active and inactive calls. The limit is not given here; nearly all actives have IC50 up to about 0.91 µM.

target: Calcium-dependent protein kinase 4 (Plasmodium falciparum (isolate 3D7)) (UniProt Q8IBS5); test: PfCDPK4 kinase inhibitors, biochemical, TCAMS library (AID 1159588); conditions: recombinant PfCDPK4, Kinase-Glo ATP depletion luminescence
Sequence (Q8IBS5 whole entry, looked up): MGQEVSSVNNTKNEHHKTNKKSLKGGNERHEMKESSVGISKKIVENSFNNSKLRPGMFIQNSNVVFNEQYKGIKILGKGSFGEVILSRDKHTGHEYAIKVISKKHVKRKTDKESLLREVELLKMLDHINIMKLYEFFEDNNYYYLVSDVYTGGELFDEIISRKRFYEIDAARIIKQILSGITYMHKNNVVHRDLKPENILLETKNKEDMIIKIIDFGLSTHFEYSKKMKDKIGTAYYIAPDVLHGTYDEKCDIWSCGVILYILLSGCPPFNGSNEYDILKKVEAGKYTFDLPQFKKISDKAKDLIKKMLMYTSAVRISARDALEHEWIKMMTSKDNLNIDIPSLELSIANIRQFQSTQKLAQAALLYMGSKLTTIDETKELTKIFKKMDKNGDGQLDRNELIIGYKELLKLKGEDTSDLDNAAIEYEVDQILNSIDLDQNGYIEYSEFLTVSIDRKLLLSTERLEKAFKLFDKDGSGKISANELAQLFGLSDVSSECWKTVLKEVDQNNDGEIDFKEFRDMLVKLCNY

outcome, inactive:
CCN1CCC(N(Cc2ccc(-c3ccc(C(F)(F)F)cc3)cc2)C(=O)Cn2c(CCc3cccc(F)c3F)cc(=O)c3c2CCC3)CC1
Cc1cc(=O)c2cc(Oc3cccc(OC(F)(F)F)c3)ccc2[nH]1
COc1ccc(CCn2c(=N)c(C(=O)NC3CCCC3)cc3c(=O)n4ccccc4nc32)cc1
COc1cc(CCON2C(N)=NC(N)=NC2(C)C)cc(OC)c1OC
CSC1=NC(=Nc2ccccc2C)C2(CCC(C(C)(C)C)CC2)N1c1ccccc1Cl (stereo not given)
COc1ccc(-c2cnc3ccc(NCc4ccc(F)cc4)nn23)cc1OC
CNC(=O)c1cnc(Nc2ccc(N3CCN(C)CC3)c(C)c2)nc1NC
CCNc1cc(C)nc(Nc2ccccc2)n1
Oc1cc(Nc2ccnc3ccc(I)cc23)c(F)cc1Cl
c1ccc(-c2cccnn2)cc1
CC(C)C[C@H](Nc1ccnc(NCC2CCCCC2)n1)C(=O)NCCc1ccccc1
COc1ccc(CNc2ncc(-c3ccsc3)c(-c3nccs3)n2)cc1OC
O=C(CCc1cnc[nH]1)Nc1cccc(-c2ccc(-c3nc4ccccc4[nH]3)s2)c1
CCc1cc2c(=O)c(-c3nc(C)cs3)c([C@H](N)Cc3ccc(O)cc3)oc2cc1O
O=C(Nc1ccccc1)N(Cc1ccccc1-c1cccc(CNCCc2ccccc2)c1)C1CCN(Cc2ccccc2)CC1
Cc1cccc2c(N=NC(=S)N(C)C)c(O)[nH]c12
COc1cc(OC)cc(-c2nc3c(C#N)c(OCCN(C)C)ccc3[nH]2)c1
c1cc(-c2ccc(CNC3CC3)cc2)cc(-c2nc3ccccc3[nH]2)c1
O=C(Nc1ccccc1)OCCOc1ccc(CC2SC(=O)NC2=O)cc1 (stereo not given)
O=C(C=CC(=O)N1CCCCC1)NCc1ccccc1
CCNc1cc(C(=O)N[C@@H](Cc2ccccc2)[C@H](O)CNCCc2ccccc2)cc(N2CCCCS2(=O)=O)c1
O=C(Nc1ccc(-c2cccc(-c3nc4ccc(C(F)(F)F)cc4[nH]3)c2)cc1)c1csnn1
O=C(C=Cc1ccc(Cl)c(Cl)c1)NCCCCCN1CCCC(CCCNC(=O)[C@@H]2C[C@H]2c2ccccc2)C1 (stereo not given in full)
CNCCNCc1cccc(-c2ccc(-c3nc4ccccc4[nH]3)s2)c1
Fc1cc(Cl)ccc1Nc1ccnc2cc(I)ccc12
CCOc1cc(C(=O)NC2CC(C)(C)NC(C)(C)C2)ccc1-c1nc2ccc(Cl)cc2[nH]1
CC(=O)Nc1ccc(C(=O)Nc2cccc(-c3cccc(-c4nc5ccc(C(F)(F)F)cc5[nH]4)c3)c2)cn1
CCNc1cc(C(=O)N[C@@H](Cc2ccccc2)[C@H](O)CNC2CCCCC2)cc(N2CCCCS2(=O)=O)c1
Cc1nc(Nc2ccncc2)cc(-c2ccncc2)n1
Cc1cccc2[nH]c(-c3cccc(-c4ccc(NC(=O)Cc5ccccn5)cc4)c3)nc12
Cc1ncc([N+](=O)[O-])n1CCOC(=O)NC(Nc1ccc(Br)cc1)C(Cl)(Cl)Cl (stereo not given)
CC(C)(C)C1CC(=O)C[C@@H]2C(=O)N(c3ccc(Br)cc3)C(=O)[C@H]12 (stereo not given in full)
CC(C)CNCc1ccc(-c2cccc(CNC3CCN(Cc4ccccc4)CC3)c2)cc1
COC(=O)CCCCOc1c(OC)cc(Cc2cnc(N)nc2N)cc1OC
Cc1nc(-c2ccc(-c3ccc(NC(=O)c4coc5ccc(N6C[C@@H](C)N(C)[C@@H](C)C6)cc45)cc3)c(C)c2)no1
COC(=O)Cc1ccc(N)c2ccccc12
Oc1ccc(CCCNc2nc(NCc3cccc4ccccc34)nc(NC3CCNCC3)n2)cc1
CCCCC(NCC)c1ccc(OCCOc2ccc(C(CCCC)NCC)cc2)cc1 (stereo not given)
CN1CCC(NCc2ccc(-c3ccc(C(F)(F)F)cc3)cc2)CC1
CC(=O)Nc1ccc(CN2CCC(NC(=O)c3ccc(-c4cccc(C(F)(F)F)c4)s3)CC2)cc1
